According to PubChem BioAssay (NCI):
This is part of a sample that, as a whole, favours compounds with a hit. Of some 83,000 tested, about 20% had one in any assay.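 Single-concentration screen, 48 h exposure, 96-well plates. Endpoint: percent growth. Below 10 = active.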 The source made the active and inactive calls.

Columns and labels:
Assay in all cases: NCI-60 one-dose screen, 48 h (100 = growth as untreated, 0 = no growth, -100 = all killed)
Details in all cases: 10 µM unless noted
DU-145 prostate = system: DU-145 prostate
K-562 leukemia = system: K-562 leukemia
MALME-3M melanoma = system: MALME-3M melanoma
MDA-MB-231 breast = system: MDA-MB-231 breast
RXF 393 renal = system: RXF 393 renal
SF-268 CNS = system: SF-268 CNS
SF-295 CNS = system: SF-295 CNS
SF-539 CNS = system: SF-539 CNS
UACC-257 melanoma = system: UACC-257 melanoma
M14 melanoma = system: M14 melanoma

Measured: growth

C[C@@H]1N=C(c2ccc(Cl)cc2Cl)Nc2nc3ccccn3c2C1=O
inactive: DU-145 prostate 64.8% | K-562 leukemia 23.6% | MALME-3M melanoma 43.7% | MDA-MB-231 breast 64.6% | RXF 393 renal 80.2% | SF-268 CNS 58.9% | SF-295 CNS 14.5% | SF-539 CNS 53% | UACC-257 melanoma 52.4% | M14 melanoma 31.1%

C=C(CNCCO)[C@@H]1CC[C@]2(CO)CC[C@]3(C)[C@H](CC[C@@H]4[C@@]5(C)CCC(NCCO)C(C)(C)[C@@H]5CC[C@]43C)[C@@H]12 (stereo not given in full)
active: K-562 leukemia 0.374%
inactive: DU-145 prostate 79.2% | MALME-3M melanoma 61.8% | MDA-MB-231 breast 51.4% | RXF 393 renal 57.4% | SF-268 CNS 69.1% | SF-295 CNS 80.8% | SF-539 CNS 70.8% | UACC-257 melanoma 77.9% | M14 melanoma 14.3%

Nc1nc(Nc2ccc([N+](=O)[O-])cc2O)nc(C(Cl)(Cl)Cl)n1
inactive: DU-145 prostate 97.3% | K-562 leukemia 28.7% | MALME-3M melanoma 84.9% | MDA-MB-231 breast 86.9% | RXF 393 renal 76.1% | SF-268 CNS 64.4% | SF-295 CNS 93.2% | SF-539 CNS 58% | UACC-257 melanoma 85.7% | M14 melanoma 74.6%

COc1ccc(/C=C2/CCc3cc4ccc(OC)cc4[o+]c32)c(O)c1
inactive: DU-145 prostate 76.7% | K-562 leukemia 39.1% | MALME-3M melanoma 16.9% | MDA-MB-231 breast 36.7% | RXF 393 renal 71.4% | SF-268 CNS 82.2% | SF-295 CNS 106% | SF-539 CNS 109% | UACC-257 melanoma 87.4% | M14 melanoma 26%

Cc1csc(Nc2nc(-c3cccc(Cl)c3)nc(C(Cl)(Cl)Cl)n2)n1
inactive: K-562 leukemia 65.6% | MALME-3M melanoma 102% | SF-268 CNS 65.8% | SF-295 CNS 34.1% | SF-539 CNS 34% | UACC-257 melanoma 36.2% | M14 melanoma 88.3%
active: DU-145 prostate -30.4% | MDA-MB-231 breast 9.88% | RXF 393 renal -2.8%

C=C1C(=O)O[C@H]2[C@H]1CC/C(CNC(=O)/C=C/c1cc(OC)c(OC)c(OC)c1)=C\CC[C@@]1(C)O[C@@H]21
inactive: SF-268 CNS 28.1% | SF-295 CNS 50.4%
active: DU-145 prostate 7.86% | K-562 leukemia -9.87% | MALME-3M melanoma -36.6% | MDA-MB-231 breast 5.65% | RXF 393 renal -88% | SF-539 CNS -36% | UACC-257 melanoma -26.1% | M14 melanoma -32.3%

COc1ccc(/C=N/NC(=O)Cn2nnc3ccccc32)cc1
inactive: DU-145 prostate 117% | K-562 leukemia 93% | MALME-3M melanoma 103% | MDA-MB-231 breast 107% | RXF 393 renal 93.7% | SF-268 CNS 85.5% | SF-295 CNS 103% | SF-539 CNS 105% | UACC-257 melanoma 95.2% | M14 melanoma 109%

O=C(/C=C/c1ccc(Cl)cc1)c1ccc(Nc2ccnc3cc(Cl)ccc23)cc1
inactive: DU-145 prostate 145% | K-562 leukemia 27.8% | MALME-3M melanoma 79.9% | MDA-MB-231 breast 48.4% | SF-268 CNS 164% | SF-539 CNS 122% | UACC-257 melanoma 93.4% | M14 melanoma 84.5%
active: RXF 393 renal -41.4% | SF-295 CNS 9.54%

N#CSCc1cc(Cl)c(CSC#N)cc1Cl
inactive: DU-145 prostate 59.7% | K-562 leukemia 29.2% | MALME-3M melanoma 58% | MDA-MB-231 breast 57.6% | RXF 393 renal 34.3% | SF-268 CNS 63.3% | SF-295 CNS 97.5% | SF-539 CNS 45.7% | UACC-257 melanoma 103% | M14 melanoma 27.4%

O=C(Nc1ccccc1)Nc1ccccc1CNc1nc(Nc2ccc(OCCN3CCCC3)cc2)ncc1Cl
inactive: DU-145 prostate 88% | MALME-3M melanoma 71.2% | MDA-MB-231 breast 41.9% | RXF 393 renal 33.7% | SF-268 CNS 72.5% | SF-295 CNS 73.3% | SF-539 CNS 31% | UACC-257 melanoma 75.3% | M14 melanoma 61.2%
active: K-562 leukemia 7.08%

CCOC(=O)c1ccc2c(c1)[n+](=O)c(C(C)=O)c(C(F)(F)F)n2[O-]
inactive: MDA-MB-231 breast 22.2% | RXF 393 renal 31.6% | SF-295 CNS 23% | SF-539 CNS 29.7%
active: DU-145 prostate -88.5% | K-562 leukemia -76.7% | MALME-3M melanoma -40% | SF-268 CNS -51.8% | UACC-257 melanoma -37.1% | M14 melanoma 8.64%

CCCCN(CCC#N)C(N)=O
inactive: DU-145 prostate 97.2% | K-562 leukemia 115% | MALME-3M melanoma 98.4% | MDA-MB-231 breast 104% | RXF 393 renal 109% | SF-268 CNS 99.7% | SF-295 CNS 111% | SF-539 CNS 100% | UACC-257 melanoma 101% | M14 melanoma 112%

O=C1CCC(C(=O)N/N=C/c2ccc([N+](=O)[O-])cc2)N1 (stereo not given)
inactive: DU-145 prostate 103% | K-562 leukemia 103% | MALME-3M melanoma 101% | MDA-MB-231 breast 109% | RXF 393 renal 111% | SF-268 CNS 96.7% | SF-295 CNS 99.7% | SF-539 CNS 93.7% | UACC-257 melanoma 106% | M14 melanoma 104%

O=C1/C(=C/c2ccc(-c3ccc(Cl)cc3)o2)SC(=S)N1CCc1ccc(O)cc1
inactive: DU-145 prostate 29.1% | K-562 leukemia 26.1% | MALME-3M melanoma 76.7% | MDA-MB-231 breast 75.6% | RXF 393 renal 70% | SF-268 CNS 31.2% | SF-295 CNS 104% | SF-539 CNS 70.9% | UACC-257 melanoma 42% | M14 melanoma 38.2%

N#Cc1nn(-c2ccccn2)c(N)c1C#N
inactive: DU-145 prostate 104% | K-562 leukemia 94% | MALME-3M melanoma 103% | MDA-MB-231 breast 109% | RXF 393 renal 127% | SF-268 CNS 97.2% | SF-295 CNS 96.2% | SF-539 CNS 97.2% | UACC-257 melanoma 103% | M14 melanoma 102%

CCOC(=O)C#Cc1c(CC(=O)OCC)nnn1[C@H]1O[C@@H](CO)[C@@H]2OC(C)(C)O[C@@H]21
active: RXF 393 renal 3.65%
inactive: DU-145 prostate 94.5% | K-562 leukemia 10.3% | MALME-3M melanoma 26.6% | MDA-MB-231 breast 105% | SF-268 CNS 105% | SF-295 CNS 97.4% | SF-539 CNS 75.3% | UACC-257 melanoma 62.8% | M14 melanoma 58.3%

O=C1OCC2=C1C(c1cccc(F)c1)c1cc3c(cc1N2CCO)CCC3 (stereo not given)
inactive: MALME-3M melanoma 50.9% | MDA-MB-231 breast 26.9% | RXF 393 renal 32.3% | SF-268 CNS 23.3% | UACC-257 melanoma 90.1%
active: DU-145 prostate 2.44% | K-562 leukemia 9.4% | SF-295 CNS -6.45% | SF-539 CNS -28.9% | M14 melanoma 7.72%

CC1=C2[C@@H](CC1)[C@]1(C)O[C@@](C(C)C)(C[C@H]1OC(=O)CO)[C@H]2OC(=O)CCCc1ccccc1
inactive: DU-145 prostate 75.8% | K-562 leukemia 53.9% | MALME-3M melanoma 57.3% | MDA-MB-231 breast 88.2% | RXF 393 renal 86.2% | SF-268 CNS 73.4% | SF-295 CNS 78.5% | SF-539 CNS 96.6% | UACC-257 melanoma 85.1% | M14 melanoma 77.5%

CSc1nc(N)c2c(n1)NC(c1ccccc1)C1CCc3ccccc3C1=N2 (stereo not given)
inactive: DU-145 prostate 74.5% | K-562 leukemia 47.7% | MALME-3M melanoma 113% | MDA-MB-231 breast 71.9% | RXF 393 renal 84.4% | SF-268 CNS 60.1% | SF-295 CNS 41.7% | SF-539 CNS 102% | UACC-257 melanoma 88.7% | M14 melanoma 55.7%

CCN1CCN(c2nc(NNC(=O)c3ccc(OC)cc3)nc(N3CCN(C(c4ccccc4)c4ccccc4)CC3)n2)CC1
active: MALME-3M melanoma -63.7% | M14 melanoma -40.5%
inactive: DU-145 prostate 72.2% | K-562 leukemia 14% | MDA-MB-231 breast 82.9% | RXF 393 renal 55.7% | SF-268 CNS 81.8% | SF-295 CNS 71.3% | SF-539 CNS 73.2% | UACC-257 melanoma 10.3%

Nc1ccc(N)c2c1C(=O)c1cccc([N+](=O)[O-])c1C2=O
inactive: K-562 leukemia 40.4% | MALME-3M melanoma 54.3% | MDA-MB-231 breast 67.9% | RXF 393 renal 45.7% | SF-268 CNS 57.3% | SF-295 CNS 21.3% | SF-539 CNS 23.6% | UACC-257 melanoma 52.3% | M14 melanoma 30.8%
active: DU-145 prostate -15.9%

Cn1cc(-c2csc(-c3cn(CCO)c4ccc(F)cc34)n2)c2cccnc21
inactive: DU-145 prostate 95.4% | K-562 leukemia 18.1% | MALME-3M melanoma 72.8% | MDA-MB-231 breast 57.9% | RXF 393 renal 69.7% | SF-268 CNS 77.6% | SF-295 CNS 52.3% | SF-539 CNS 69.9% | UACC-257 melanoma 77.4% | M14 melanoma 35.7%

CCCNNC(=O)c1ccc(CNC(=O)/C=C/c2ccccc2)cc1
inactive: DU-145 prostate 37% [2.5 µM] | K-562 leukemia 15% [2.5 µM] | MALME-3M melanoma 30.1% [2.5 µM] | MDA-MB-231 breast 55.7% [2.5 µM] | SF-268 CNS 52.6% [2.5 µM] | SF-295 CNS 33.3% [2.5 µM] | SF-539 CNS 44.2% [2.5 µM] | UACC-257 melanoma 24.1% [2.5 µM] | M14 melanoma 29.9% [2.5 µM]
active: RXF 393 renal 1.56% [2.5 µM]

CCCCCCCCOC(=O)c1c(C)[nH]c(/C=C2\N=C(c3ccc[nH]3)C=C2OC)c1C
inactive: DU-145 prostate 23.3% | K-562 leukemia 10.8% | SF-268 CNS 24%
active: MALME-3M melanoma -42.9% | MDA-MB-231 breast -5.15% | RXF 393 renal -19.9% | SF-295 CNS -34.7% | SF-539 CNS 3.4% | UACC-257 melanoma -15.2% | M14 melanoma -56.1%

CC(=O)OCC(=O)O[C@@H]1C[C@]2(C(C)C)O[C@@]1(C)[C@@H]1CC[C@@H](C)[C@H]1[C@@H]2OC(=O)/C=C/c1ccccc1
active: RXF 393 renal -2.3%
inactive: DU-145 prostate 101% | K-562 leukemia 67.5% | MALME-3M melanoma 101% | MDA-MB-231 breast 82.9% | SF-268 CNS 51.5% | SF-295 CNS 88.8% | SF-539 CNS 92.4% | UACC-257 melanoma 92.5% | M14 melanoma 97.2%

COc1nc2ccccc2cc1/C=[N+](\[O-])c1ccccc1
inactive: DU-145 prostate 102% | K-562 leukemia 13.5% | MALME-3M melanoma 60.9% | MDA-MB-231 breast 57.5% | RXF 393 renal 85.5% | SF-268 CNS 65.5% | SF-295 CNS 93.5% | SF-539 CNS 34.2% | UACC-257 melanoma 93% | M14 melanoma 39.6%

O=C1/C(=C/c2ccc(Br)cc2)COc2ccc(O)cc21
active: K-562 leukemia 9.11%
inactive: DU-145 prostate 101% | MALME-3M melanoma 91.7% | MDA-MB-231 breast 85.9% | RXF 393 renal 95.9% | SF-268 CNS 89.8% | SF-295 CNS 100% | SF-539 CNS 92.5% | UACC-257 melanoma 103% | M14 melanoma 83.7%
